Experimental findings from the supplement of paper PMC10498489 are described below.

Among all 2,300 compounds or so, about 330 (14%) showed activity. A selection follows. A number with no mark means an inactive call.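 Rule for the calls: active = median modified Z-score above 1.96; inactive = 1.96 or below.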

The subject of this test is HepG2 Srxn1-GFP reporter cells (+30 nM CDDO-Me). As to the kind of experiment: Srxn1-GFP intensity median modified Z-score relative to plate median; higher = stronger NRF2 / oxidative stress reporter activation, active = hit call of the paper. Conditions: 10 µM; exposure time: 24h. A digest of the protocol: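 HepG2 Srxn1-GFP BAC reporter cells were seeded at 20,000 per well in 96-well plates and co-exposed for 24 h to compound at 10 μM and an NRF2 activator at 30 nM, with DMSO at ≤0.1%, in three replicate plates. Cells were fixed with formaldehyde, stained with Hoechst and imaged by confocal microscopy, and cytoplasmic GFP was measured per cell, with images holding under 100 cells discarded. The reported value is the median over replicates of each plate's modified Z-score of GFP intensity. For this score, scaling used 1.4826 × median absolute deviation.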
For `O=c1ccc2ccc(O)cc2o1` [euspeclibcmpd1541], the “Srxn1-GFP intensity median modified Z-score” value was -0.459. In the case of `CC(C)(CO)C(=O)C(O)NCCC(=O)NCCSSCCNC(=O)CCNC(=O)C(O)C(C)(C)CO` (stereo not given) [euspeclibcmpd1231], the “Srxn1-GFP intensity median modified Z-score” value is -0.621. For the compound `CC1(C)CCC[C@]2(C)[C@H]3CC(=O)O[C@]3(C)CC[C@@H]12` [euspeclibcmpd1513], the “Srxn1-GFP intensity median modified Z-score” value was 11.6 (active). Consider `C[C@H]1O[C@H](O[C@H]2[C@H](O)[C@@H](O)[C@@H](O[C@H]3[C@H](O)[C@@H](O)C(O)O[C@@H]3CO)O[C@@H]2CO)[C@H](O)[C@@H](O)[C@@H]1N[C@H]1C=C(CO)[C@@H](O)[C@H](O)[C@H]1O` (stereo not given in full) [euspeclibcmpd430], for which the “Srxn1-GFP intensity median modified Z-score” value was -0.321. On to `O=C(C=Cc1ccc(O)c(O)c1)OCCc1ccccc1` [euspeclibcmpd1775], for which the “Srxn1-GFP intensity median modified Z-score” value is 3.45 (active).

In the case of `CCOC(=O)CCC(=O)O[C@H]1[C@H](O[C@@H]2[C@@H](C)[C@H](O[C@H]3C[C@@](C)(OC)[C@@H](O)[C@H](C)O3)C(C)C(=O)O[C@H](CC)[C@@](C)(O)[C@H](O)C(C)C(=O)C(C)C[C@@]2(C)O)O[C@H](C)C[C@@H]1N(C)C` (stereo not given in full) [euspeclibcmpd114], the “Srxn1-GFP intensity median modified Z-score” value was 0.427. `CCC[C@@H]1CC(C(=O)N[C@H]([C@H]2O[C@H](SC)[C@H](O)[C@@H](O)[C@H]2O)[C@H](C)O)N(C)C1` (stereo not given in full) [euspeclibcmpd172]: the “Srxn1-GFP intensity median modified Z-score” value is 0.221. With `CC(C)(C)CC(=O)OCC(=O)[C@@]1(O)CCC2C3CC=C4CC(=O)C=C[C@]4(C)C3[C@@H](O)C[C@@]21C` (stereo not given in full) [euspeclibcmpd2328], the “Srxn1-GFP intensity median modified Z-score” value was -0.406. For the compound `NC(=O)c1cc[n+](C=C2CSC3C(NC(=O)Cc4cccs4)C(=O)N3C2C(=O)O)cc1` (stereo not given) [euspeclibcmpd1236], the “Srxn1-GFP intensity median modified Z-score” value was -0.488.

Take `Cn1nnnc1SC=C1CSC2C(NC(=O)C(O)c3ccccc3)C(=O)N2C1C(=O)O` (stereo not given) [euspeclibcmpd2229]: the “Srxn1-GFP intensity median modified Z-score” value is -0.103.

As to `Cc1n[nH]c(=NS(=O)(=O)c2ccc(N)cc2)s1` [euspeclibcmpd277], the “Srxn1-GFP intensity median modified Z-score” value was -0.64. Take `Cc1ccc(Cl)c(Nc2ccccc2C(=O)O)c1Cl` [euspeclibcmpd2058]: the “Srxn1-GFP intensity median modified Z-score” value is 0.0269. Consider `NC[C@H]1O[C@H](O[C@H]2[C@H](O)[C@@H](O[C@H]3O[C@H](CO)[C@@H](O)[C@H](N)[C@H]3O)[C@H](N)C[C@@H]2N)[C@H](N)[C@@H](O)[C@@H]1O` [euspeclibcmpd351], for which the “Srxn1-GFP intensity median modified Z-score” value is 0.19. The same measure for `C[n+]1cc2c3c(ccc2c2ccc4cc5c(cc4c21)OCO5)OCO3` [euspeclibcmpd10]: 0.32. Regarding `CC[C@@]1(O)CC(=O)c2c(cc3c(O)c4c(O)ccc(O)c4c(O)c3c2O)C1C(=O)OC` (stereo partly drawn) [euspeclibcmpd1470], the “Srxn1-GFP intensity median modified Z-score” value was 70.7 (active). Consider `C#C[C@]1(OC(C)=O)CCC2C3CCC4=C[C@@H](OC(C)=O)CCC4C3CC[C@@]21C` (stereo not given in full) [euspeclibcmpd896], for which the “Srxn1-GFP intensity median modified Z-score” value was 2.28 (active). As for `CC(NS(=O)(=O)c1cccc(Cl)c1)C1CCCO1` (stereo not given), the “Srxn1-GFP intensity median modified Z-score” value is 1.74.

For the compound `COc1cccc(-c2cc(=O)c3ccc(OC)cc3o2)c1` [euspeclibcmpd2098], the “Srxn1-GFP intensity median modified Z-score” value is 1.56. `CC1CCC2[C@@]3(C)C=CC(=O)C(C)(C)C3CC3OC(=O)C(=O)C1[C@]32C` (stereo not given in full) [euspeclibcmpd1535]: the “Srxn1-GFP intensity median modified Z-score” value was 9.38 (active).

Consider `CC(C)=CCCC(C)C1CC[C@@]2(C)C3=C(CC[C@]12C)C1(C)CC[C@H](O)C(C)(C)C1CC3` (stereo not given in full) [euspeclibcmpd2336], for which the “Srxn1-GFP intensity median modified Z-score” value was 0.013.

On to `CCCCC(O)c1ccccc1` (stereo not given) [euspeclibcmpd2082], for which the “Srxn1-GFP intensity median modified Z-score” value was -0.178. For `CC(=O)Oc1ccccc1C(=O)O` [euspeclibcmpd28], the “Srxn1-GFP intensity median modified Z-score” value is 61 (active). `COc1cc(C(=O)O)cc(OC)c1O`: the “Srxn1-GFP intensity median modified Z-score” value was 1.18. The same measure for `COc1cc(=NS(=O)(=O)c2ccc(N)cc2)[nH]cn1` [euspeclibcmpd400]: -0.55; for `c1ccc2[nH]c(-c3cscn3)nc2c1` [euspeclibcmpd291]: -0.321.

As for `C=C[C@](C)(O)CC[C@@H]1[C@@]2(C)CCCC(C)(C)[C@@H]2CC[C@]1(C)O` [euspeclibcmpd2213], the “Srxn1-GFP intensity median modified Z-score” value was 2.3 (active). For the compound `CCC(C)C(=O)O[C@H]1C[C@@H](C)C=C2C=C[C@H](C)[C@H](CC[C@@H]3C[C@@H](O)CC(=O)O3)[C@H]21` (stereo partly drawn) [euspeclibcmpd875], the “Srxn1-GFP intensity median modified Z-score” value is -0.147. In the case of `Cc1cccc(N(C)C(=S)Oc2ccc3ccccc3c2)c1` [euspeclibcmpd299], the “Srxn1-GFP intensity median modified Z-score” value is 8.23 (active). Turning to `CCC[C@@H]1C[C@@H](C(=O)N[C@@H]([C@H]2O[C@H](SC)[C@H](O)[C@@H](O)[C@H]2O)[C@@H](C)O)N(C)C1`, the “Srxn1-GFP intensity median modified Z-score” value is 1.1. The same measure for `Oc1cn2c(n1)Nc1ccc(Cl)c(Cl)c1C2` [euspeclibcmpd824]: -0.784; for `Cc1ccc(C(=O)c2ccc(CC(=O)O)n2C)cc1` [euspeclibcmpd2405]: 0.508; for `O=C1O[C@H](C(O)CO)C(O)=C1O` (stereo partly drawn) [euspeclibcmpd2046]: -0.841.

Regarding `O=C(Cc1c[nH]c2ccccc12)NCCc1c[nH]c2ccccc12`, the “Srxn1-GFP intensity median modified Z-score” value is 1.76. Regarding `N=C(N)N=c1[nH]c(CSCCC(=N)NS(N)(=O)=O)cs1` [euspeclibcmpd364], the “Srxn1-GFP intensity median modified Z-score” value is 0.317. Turning to `CO[C@H]1/C=C/O[C@@]2(C)Oc3c(C)c(O)c4c(O)/c(c(=CNN5CCN(C)CC5)c(O)c4c3C2=O)=N\C(=O)/C(C)=C\C=C\C(C)[C@H](O)[C@@H](C)[C@@H](O)[C@@H](C)[C@@H](OC(C)=O)[C@@H]1C` (stereo not given in full) [euspeclibcmpd263], the “Srxn1-GFP intensity median modified Z-score” value was -0.401. For `C=CC/C1=C\C(C)C[C@H](C)C[C@H](OC)[C@H]2O[C@@](O)(C(=O)C(=O)N3CCCCC3C(=O)O[C@H](/C(C)=C/C3CC[C@@H](O)[C@H](OC)C3)[C@H](C)[C@@H](O)CC1=O)[C@H](C)C[C@@H]2OC` (stereo not given in full) [euspeclibcmpd642], the “Srxn1-GFP intensity median modified Z-score” value was 0.0384.

With `CC(C)=CCC/C(C)=C/CC/C(C)=C/CC/C(C)=C/CC/C(C)=C/CC/C(C)=C/CC/C(C)=C/CC/C(C)=C/CC/C(C)=C/CO` [euspeclibcmpd1640], the “Srxn1-GFP intensity median modified Z-score” value is -0.00439. For `CC1(C)S[C@@H]2[C@H](N3C(=O)C(c4ccccc4)NC3(C)C)C(=O)N2C1C(=O)O` (stereo not given in full) [euspeclibcmpd2360], the “Srxn1-GFP intensity median modified Z-score” value is -0.502.

Take `CCC1CS/C(=N\c2ccc(Cl)c(Cl)c2)N1C(=O)CC1CC2CCC1C2` (stereo not given): the “Srxn1-GFP intensity median modified Z-score” value is 1.31. Consider `CN(C)CCN(Cc1ccc(Cl)cc1)c1ccccn1` [euspeclibcmpd1219], for which the “Srxn1-GFP intensity median modified Z-score” value was -0.833. As to `COC(=O)C(c1ccccc1Cl)N1CCc2sccc2C1` (stereo not drawn) [euspeclibcmpd599], the “Srxn1-GFP intensity median modified Z-score” value is -0.316. With `COc1cc(C(=O)O)cc(OC)c1O` [euspeclibcmpd1648], the “Srxn1-GFP intensity median modified Z-score” value was 0.178. Take `CC1(C)NC(=O)N(c2ccc([N+](=O)[O-])c(C(F)(F)F)c2)C1=O` [euspeclibcmpd654]: the “Srxn1-GFP intensity median modified Z-score” value is 0.519. In the case of `CC(=O)C(O)Nc1c(I)c(C(=O)NC(CO)CO)c(I)c(C(=O)NC(CO)CO)c1I` (stereo not given) [euspeclibcmpd459], the “Srxn1-GFP intensity median modified Z-score” value is -0.445.

Regarding `CC(=O)Nc1ccc(OC(=O)c2ccccc2O)cc1` [euspeclibcmpd1988], the “Srxn1-GFP intensity median modified Z-score” value is -0.258. For the compound `CC(N=C(N=c1cc[nH]cc1)NC#N)C(C)(C)C` (stereo not given) [euspeclibcmpd960], the “Srxn1-GFP intensity median modified Z-score” value is 0.333. As for `O=C(O)c1cc(O)c(=O)c2c(O)c(O)c(O)cc2c1` [euspeclibcmpd1713], the “Srxn1-GFP intensity median modified Z-score” value is -0.567. Then `C[C@]12CCC3c4ccc(OC(=O)c5ccccc5)cc4CCC3C1CC[C@@H]2O` (stereo not given in full) [euspeclibcmpd412], with 0.298; and `CCc1cc(Cl)c(OC)c(C(=O)NCC2CCCN2CC)c1O` (stereo not given) [euspeclibcmpd333], with 0.457; and `COc1cccc2c(O)c3c(O)c4c(c(O)c3c(O)c12)=C(OC1C[C@H](N)[C@H](O)[C@H](C)O1)C[C@](O)(C(=O)CO)C=4` (stereo partly drawn) [euspeclibcmpd2291], with 0.455. For the compound `CC(=O)O[C@]1(C)CC[C@@]23CC1C(C)(C)[C@@H]2CC[C@H]3C` [euspeclibcmpd1510], the “Srxn1-GFP intensity median modified Z-score” value is 3.58 (active). As to `CC(=O)OC1CCC23C(=O)OC45CCC(c6coc(O)c6)C4(C)CCC2C5CCC3(O)C1` (stereo not given) [euspeclibcmpd1387], the “Srxn1-GFP intensity median modified Z-score” value was -1.25. Regarding `CC(C)/N=c1\cc2n(-c3ccc(Cl)cc3)c3ccccc3[nH]c-2cc1=Nc1ccc(Cl)cc1` [euspeclibcmpd891], the “Srxn1-GFP intensity median modified Z-score” value was 7.89 (active).

For `CCC(CCC(C)[C@H]1CCC2C3CC=C4C[C@@H](O)CC[C@]4(C)C3CC[C@@]21C)C(C)C` (stereo not given in full) [euspeclibcmpd1675], the “Srxn1-GFP intensity median modified Z-score” value is -0.236.

Turning to `CC(=O)C1CCC2C3CC=C4C[C@@H](OC(=O)CCC(=O)O)CC[C@]4(C)C3CC[C@]12C` (stereo not given in full) [euspeclibcmpd854], the “Srxn1-GFP intensity median modified Z-score” value is 1.01.
